# Assay outcomes as filed in PubChem BioAssay.
# Sampled rows, rich in hits. Any-hit rate of the full collection: about 1.8%.
# 697 NFkB inh – lowers PMA/ionomycin-induced NF-kB signal in 697 B cells; 697 B-cell NF-kB luciferase reporter, 16 h; inhibition, % at 4 µM; 330,000 tested, 0.33% active; AID 435022; in the data active means inhibition above about 35%
# Beta apoptosis – blocks beta cell apoptosis | INS-1E cytokine-induced death, ATP luminescence, 48 h; percent of positive-control rescue, neutral wells zero | protection from apoptosis, % (concentration not given with the values) | 300,000 tested, 0.8% active;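 active means Every replicate reaches about 75%, or at least half do and their mean reaches it too, limit read from the data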;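 further: 0% = cytokine-treated negative control wells and 100% = positive control rescue; higher means more ATP so stronger rescue from cytokine killing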
# Gli-Sufu block – blocks Gli-Sufu signaling in a luciferase reporter; Sufu-KO-LIGHT fibroblasts, Gli luciferase reporter luminescence; inhibition, % at 5 µM; 340,000 tested, 0.74% active;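 active means inhibition above about 55%, limit read from the data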;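 further: 0% = DMSO-treated cells and 100% = wells with medium but no cells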
# Jurkat NFkB inh – inhibitors of the PMA/ionomycin-induced NF-kB reporter in Jurkat cells; PMA/ionomycin-induced NF-kB luciferase reporter, luminescence; inhibition, % at 4 µM; 330,000 tested, 0.53% active; in the data active means inhibition above about 50%
# Gli-Sufu confirm – confirmation of Gli-SUFU pathway antagonists; Sufu-KO-LIGHT cells, Gli luciferase reporter, luminescence; AID 602428; shares compounds with Gli-Sufu block; 2,500 tested, 40% active; inhibition, % at 5 µM;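 active means mean inhibition at 5 µM reaching about 45%, limit read from the data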;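 further: plate controls were DMSO-treated cells for no effect and wells lacking cells for full effect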
# SufuKO cytotox – cytotoxic in Gli-SUFU antagonist counter-screen | shares compounds with Gli-Sufu block | 2,500 tested, 32% active | cytotoxicity, % at 5 µM | Sufu-KO-LIGHT cells cytotoxicity, ATP luminescence;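 active means mean cytotoxicity at 5 µM above about 25%, limit read from the data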;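 further: cells exposed to compound overnight for roughly 16 to 18 hours; plate controls were DMSO wells with cells for no effect and medium without cells for full effect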
# Wnt3a counter – counter-screen for Gli-SUFU antagonists: Wnt3a reporter inhibition | shares compounds with Gli-Sufu block | Wnt-LIGHT cells, Wnt3a-driven luciferase reporter, luminescence | inhibition, % at 6.25 µM | 2,500 tested, 20% active | AID 651995;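 active means mean inhibition above about 25%, limit read from the data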
# * hit, by the source's call; nt = no result shown.
SMILES,697 NFkB inh,Beta apoptosis,Gli-Sufu block,Jurkat NFkB inh,Gli-Sufu confirm,SufuKO cytotox,Wnt3a counter
CCOC(=O)C1=C(C)OC(N)=C(C#N)C1c1cc2ccccc2nc1N1CCCCC1 (stereo not drawn),3,-9,50,-5,35,16,-14
CCNC1CCC(Nc2ccnc3cc(Cl)ccc23)CC1 (stereo not drawn),nt,nt,22,nt,nt,nt,nt
Cn1c(CNc2ccc(Cl)cc2)nc2ccccc21,-16,-11,-72,-20,nt,nt,nt
CCOc1ccc(C(=O)Nc2ncccc2Cl)cc1,6,0,-48,-45,nt,nt,nt
Cc1cc(C)cc(OCC(O)CN2CCN(Cc3ccc4c(c3)OCO4)CC2)c1 (stereo not drawn),-3,1,64*,10,27,10,-50
COC(=O)c1ccc(Oc2ccc3nnc(C)n3n2)cc1,-31,-1,0,-12,nt,nt,nt
O=c1c2ccccc2sc2c(CO)ccc(NCCN3CCCCC3)c12,nt,nt,53,nt,41,20,-155
CCOc1ccc(NC(=O)CCNC(=O)C2CCN(S(=O)(=O)c3ccccc3)CC2)cc1,-13,nt,57*,4,14,26*,-26
O=C(COc1ccccc1Br)NC1CCCC1,-65,0,-22,-7,nt,nt,nt
CCOC(=O)c1c(CSc2nc(C)cc(C)c2C#N)n(C)c2cc(Br)c(OC(C)=O)cc12,-24,111*,79*,5,80*,38*,10
CC(=O)Nc1c(O)nc(C)[nH]c1=O,9,-2,-1,5,nt,nt,nt
CC1CCN(C(=S)Nc2ccc(F)cc2)CC1,-5,-6,64*,0,15,22,-9
Cc1ccc(Nc2cc(C)nc(NCc3ccccc3)n2)cc1,-17,105*,52,27,29,23,-19
O=C(CCCC(=O)OCC(Cl)=C(Cl)Cl)Nc1cccc2ccccc12,-29,0,40,-8,nt,nt,nt
Cc1ncc(CSc2nccc(=O)[nH]2)c(CO)c1O,5,-2,-3,12,nt,nt,nt
COC(=O)C1CCN(C(=O)c2ccc(Cl)c(S(=O)(=O)NCc3cccnc3)c2)CC1,-15,-1,5,2,nt,nt,nt
O=C(NCCCN1CCOCC1)c1cccc(S(=O)(=O)N2CCc3ccccc3C2)c1,-7,0,-8,3,nt,nt,nt
Cn1c(C2CCCN2C(=O)OC(C)(C)C)n[nH]c1=S (stereo not drawn),35,1,54,1,12,6,-2
O=C(N/N=C/c1ccc(O)c(O)c1)c1cccc(S(=O)(=O)N2CCCCC2)c1,-28,-1,-2,-5,nt,nt,nt
COc1ccc(-c2nc(CNS(=O)(=O)c3ccc(OC)c(OC)c3)cs2)cc1,5,-5,3,5,nt,nt,nt
CN1CCN(C(=S)C(=O)NCc2ccccc2)CC1,20,-2,10,-13,nt,nt,nt
CCOC(=O)C1(CCc2ccccc2)CCN(Cc2cccc3nccnc23)CC1,-20,12,55,17,30,4,-58
CN(CC1CCN(CCc2cccc(C(F)(F)F)c2)CC1)C(=O)c1ccc(F)cc1,1,-8,37,19,nt,nt,nt
Cc1ccc(NC(=O)COc2ccccc2[N+](=O)[O-])nc1,-132,-33,-77,-91,nt,nt,nt
CN1/C(=C\C(=O)CN2C(=O)NC3(CCCCCC3)C2=O)C(C)(C)c2ccccc21,-41,113*,70*,-9,41,52*,-31
SMILES,697 NFkB inh,Beta apoptosis,Gli-Sufu block,Jurkat NFkB inh,Gli-Sufu confirm,SufuKO cytotox,Wnt3a counter
COc1ccc(C(=O)N2CCCCCCC2)cc1OC1CCN(C(C)C)CC1,-21,2,65*,-18,26,15,-2
Cc1ccc(CNc2cnccn2)s1,-1,-4,2,13,nt,nt,nt
Cc1cc(N2CCN(c3nc(-c4ccc([N+](=O)[O-])cc4)cs3)CC2)c2ccccc2n1,-1,-1,63*,16,32,19,-5
Cc1c(OCC(=O)C(C)(C)C)ccc2c3c(c(=O)oc12)CCCC3,-20,nt,62*,-12,27,7,-50
CCCOc1ccc(Br)cc1CSC(=N)N,-24,99*,61*,27,56*,27*,18
C/C(=N\NC(=O)c1ccn(C)n1)c1ccc(NC(=O)C2CCCC2)cc1,-10,-2,2,3,nt,nt,nt
CC(=O)Nc1ccc(N2C(=O)CSC2c2ccc(F)cc2)cc1 (stereo not drawn),-1,-5,1,2,nt,nt,nt
CC(C)(C)c1ccc(CN2C3=NCCCN3c3ccccc32)cc1,-53,41,69*,27,60*,25,15
CCc1cccc(NC(=O)CCCn2nc(CC)n3c(cc4occc43)c2=O)c1,3,-1,1,1,nt,nt,nt
O=C(CNc1ccccc1F)Nc1cccc2ccccc12,-5,0,-17,-16,nt,nt,nt
CC(Oc1ccc(Cl)cc1Cl)C(=O)NNC(=O)c1cccnc1 (stereo not drawn),9,-4,-5,-2,nt,nt,nt
COc1cc(C(=O)N(C)CC2CCN(CCc3cccc(C(F)(F)F)c3)CC2)ccc1C,-7,-1,58*,4,21,-7,-30
COc1ccc([C@H]2/C=C\CN(C(=O)c3ccc(C)cc3)[C@@H](C)C(=O)N2Cc2ccc(F)cc2)cc1,25,4,10,16,nt,nt,nt
CC(/C=C/c1ccc(C)o1)=C\C(=O)O,14,3,20,-10,nt,nt,nt
C=CCNc1nc(-c2ccc([N+](=O)[O-])cc2)cs1,-174,0,-73,-112,nt,nt,nt
Oc1ccc(/C=N/n2c(-c3ccccc3)n[nH]c2=S)cc1,11,7,4,9,nt,nt,nt
Nc1cc(C(=O)OCC(=O)N2CCN(C(=O)COC(=O)c3ccc(Cl)c(N)c3)CC2)ccc1Cl,19,nt,-11,5,nt,nt,nt
Brc1ccc(CSc2ccc3nnc(-c4cccnc4)n3n2)cc1,-19,14,26,8,nt,nt,nt
COc1cc(NC(=S)NCCN2CCOCC2)cc(OC)c1OC,-19,-5,51,-20,24,3,2
COc1ccc(-c2c[n+](CC(=O)c3ccccc3)c3n2CCCCC3)cc1,-40,12,50,1,55*,25,-13
Cc1cccc(N2CC(C(=O)OCC(=O)c3c(N)n(CC(C)C)c(=O)n(C)c3=O)CC2=O)c1C (stereo not drawn),-45,nt,4,-11,nt,nt,nt
COc1ccc2c(c1)C(C)=CC(C)(C)N2S(=O)(=O)c1ccc(C)cc1,10,32,67*,39,56*,58*,30*
COc1cc(C(C)=O)ccc1OCC(=O)Nc1ccccc1N1CCCCC1,-5,-6,12,39,nt,nt,nt
